HCMV inh = blocks human cytomegalovirus replication; HFF cells, HCMV-luciferase reporter, 72 h; hits give low values; activity change, negative = inhibition, % at 57.5 µM; actives 4.5% (n = 410,000); in the data active = activity change below about -60%; inconclusive = no clear call, values can overlap the other calls; inactive = above about -39%
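Inhibition of viral replication was scored as loss of reporter luminescence in HFFs infected with HCMV-luciferase (MOI 1 PFU/cell) for 72 h; compounds tested at 2 doses, normalized to buffer and Salinomycin controls.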
Vaccinia mCherry = vaccinia inhibition (mCherry reporter); Vaccinia virus mCherry reporter infection, fluorescence; Potency, µM (series often up to 36.5 µM), without a hit: top-dose activity change, negative = inhibition, actives largely listed as inhibitors; actives 0.63% (n = 310,000); AID 720579; calls by dose curve; tested in A549 cells; also: potency is read from the fitted curve at half-maximal effect; nearly all actives have a fitted effect of over 35% in size
FMDV inh = antivirals against foot and mouth disease virus. FMDV antiviral cell-based qHTS. Potency, µM (highest dose often 57.9 µM), for inactives: top-dose activity change, negative = inhibition, actives largely listed as inhibitors. actives 1.2% (n = 410,000); calls by dose curve; tested in HEK293T cells; also: read-out not given here; potency is read from the fitted curve at half-maximal effect; nearly all actives have a fitted effect of over 45% in size
Marburg entry inh = Marburg virus entry inhibition; Marburg virus pseudotyped entry inhibition, cell reporter; Potency, µM (series often up to 37.8 µM), without a hit: at the highest dose activity change, negative = inhibition, actives largely listed as inhibitors; actives 1.8% (n = 300,000); AID 540276; calls by dose curve; tested in HEK293 cells; also: potency is read from the fitted curve at half-maximal effect
Lassa entry inh = Lassa virus entry inhibition | Lassa virus pseudotype entry inhibition, cell reporter | Potency, µM (series often up to 37.9 µM), for the others: at the highest dose activity change, negative = inhibition, actives largely listed as inhibitors | actives 1.2% (n = 300,000); calls by dose curve; tested in HEK293 cells; also: potency is read from the fitted curve at half-maximal effect; nearly all actives have a fitted effect of over 50% in size
VACV Venus inh = inhibitors of vaccinia virus (Venus reporter) | actives 0.46% (n = 330,000) | AID 720580 | Potency, µM (titrated, usually from 36.5 µM), without a hit: top-dose activity change, negative = inhibition, usual class: inhibitors | Vaccinia virus Venus reporter expression, fluorescence; calls by dose curve; tested in A549 cells; also: potency is read from the fitted curve at half-maximal effect; nearly all actives have a fitted effect of over 30% in size
Active calls of the source: *; [ ] = dose if it differs, or a comment. Sampled rows, rich in hits. Any-hit rate of the full collection: about 6.5%. % is scaled to controls: 0 for no effect and ±100 for the full control effect.

`N#C/C(=C\c1cccn1-c1ccccc1)C(=O)NC1CCCCC1` gave HCMV inh 61, Vaccinia mCherry -6%, FMDV inh -27%, Marburg entry inh inconclusive, Lassa entry inh 4% and VACV Venus inh 4%.
For CCc1cc(C(=O)c2ccc(C)cc2)c(NC(=O)CCl)s1 the results were HCMV inh -30, Vaccinia mCherry -8%, FMDV inh 0%, Marburg entry inh inconclusive, Lassa entry inh inconclusive and VACV Venus inh -23%.
`CCC(C)(C)NC(=O)C(c1ccc(C)cc1)N(Cc1cccs1)C(=O)c1ccc2c(c1)OCCO2` (centres undefined) gave HCMV inh -21, Vaccinia mCherry -21%, FMDV inh -22%, Marburg entry inh 15µM*, Lassa entry inh inconclusive and VACV Venus inh -11%.
For Cc1ccccc1C(=O)N1[C@@H](C(C)C)COc2cc(Br)ccc2S1(=O)=O the results were HCMV inh -10, Vaccinia mCherry -15%, FMDV inh 40µM*, Marburg entry inh 10µM* and VACV Venus inh -10%.
For Cc1ccc(Cl)cc1-n1ncc2c(N3CCN(Cc4ccccc4)CC3)ncnc21 the results were HCMV inh -35, Vaccinia mCherry inconclusive, FMDV inh 3.2µM*, Lassa entry inh 6%[46.1 µM] and VACV Venus inh -23%.
`COc1ccc(-c2nn(-c3ccccc3)cc2/C=N/NS(=O)(=O)c2ccccc2)cc1` gave HCMV inh 90, Vaccinia mCherry -25%, FMDV inh 36%, Marburg entry inh inconclusive, Lassa entry inh -2% and VACV Venus inh -2%.
For O=C(c1ccc(Cl)c(S(=O)(=O)N2CCCCC2)c1)N1CCN(c2ccccc2)CC1 the results were HCMV inh -77*, Vaccinia mCherry -9%, FMDV inh inconclusive, Marburg entry inh inconclusive, Lassa entry inh inconclusive and VACV Venus inh -19%.
For COc1ccc(-c2cn3cccnc3n2)cc1NC(=O)c1cc(C)cc(C)c1 the results were HCMV inh -3, Vaccinia mCherry -9%, FMDV inh -19%, Lassa entry inh -28%[46.1 µM] and VACV Venus inh -5%.
`CCS(=O)(=O)c1ncc(Cl)c(C(=O)N(Cc2ccccc2)Cc2ccco2)n1` gave HCMV inh -99*, Vaccinia mCherry -14%[7.34 µM], FMDV inh 14µM*, Marburg entry inh inconclusive, Lassa entry inh inconclusive and VACV Venus inh -10%[7.34 µM].
For Cc1ccccc1NC(=O)Nc1nc(CN(C)C)cs1 the results were HCMV inh -9, Vaccinia mCherry 6%, FMDV inh 1% and VACV Venus inh -4%.
`CNCCCCOc1ccccc1-c1ccccc1` gave HCMV inh inconclusive, Vaccinia mCherry -22%, FMDV inh -14%, Marburg entry inh 7.1µM*, Lassa entry inh inconclusive and VACV Venus inh inconclusive.
COC(=O)c1cc2ccsc2n1CC(=O)Nc1cc(Cl)ccc1OC was read as HCMV inh -97*, Vaccinia mCherry inconclusive, Marburg entry inh -28%, Lassa entry inh -22% and VACV Venus inh inconclusive.
`COc1ccc(-c2nc3c(c4c2C[C@H](c2ccccc2)OC4)CN(S(=O)(=O)c2ccc(NC(C)=O)cc2)CC3)c(C)c1` gave Marburg entry inh -6%[14.2 µM] and Lassa entry inh inconclusive.
Screening O=[N+]([O-])c1ccc(N2CCN(c3cccc(Cl)c3)CC2)cn1 returned HCMV inh inconclusive, Vaccinia mCherry inconclusive, FMDV inh -22%, Marburg entry inh 8.9µM*, Lassa entry inh inconclusive and VACV Venus inh -20%.
Screening O=C(NCCCN1CCOCC1)c1cnn(-c2ncc3c(n2)-c2ccccc2CC3)c1C1CC1 returned Vaccinia mCherry -29%, FMDV inh -6% and VACV Venus inh -11%.
COc1cccc(NC(=O)c2cn(C3CCCCC3)c(=O)c3c2c2ccccc2n3C)c1 was read as HCMV inh -17, Vaccinia mCherry 7%, FMDV inh 0%, Marburg entry inh -19%[46.1 µM], Lassa entry inh -29%[46.1 µM] and VACV Venus inh -4%.

Screening results (PubChem)
